Data: PubChem BioAssay (EPA / NIEHS)
Inconclusive results are not listed. Active and inactive are the calls of the source. The calls were made as follows, unless noted: active = hit-call score of the fitted dose curve at least 0.9, where 1 is the maximum; inconclusive = response in the unintended direction; inactive = score below 0.9.

Columns and labels:
[1] = ATG_TAL_CIS: Attagene CIS-FACTORIAL HepG2 Assay for human TAL Basal Promoter (AID 2282966; active = hit-call score of the fitted dose curve at least 0.9, where 1 is the maximum; inactive = score below 0.9;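 also: background control endpoint measuring basal TAL promoter reporter mRNA not a specific factor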); details: HepG2 Attagene cis-factorial TAL promoter reporter; actives raise or lower the signal
Summary of the method: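 HepG2, transient MRTU transfection, 24 h compound exposure; RNA → oligo(dT) RT → PCR → 6-FAM primer extension → HpaI digest → CE fluorescence. Bidirectional curve fit vs DMSO. Background-control readout.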

[2] = ATG_TGFb_CIS: Attagene CIS-FACTORIAL HepG2 Assay for human Transforming Growth Factor (TGF) (AID 2282967; active = hit-call score of the fitted dose curve at least 0.9, where 1 is the maximum; inactive = score below 0.9); details: HepG2 Attagene CIS TGFb reporter, mRNA transcription; actives raise or lower the signal
Summary of the method: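 Endogenous TGFB1-linked transcription factor activity read as reporter mRNA via RT-PCR and capillary electrophoresis, 24 h after dosing transiently transfected HepG2 cells. Gain or loss of signal fitted relative to DMSO.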

[3] = ATG_VDRE_CIS: Attagene CIS-FACTORIAL HepG2 Assay for human Vitamin D Receptor Element (VDRE) (AID 2282968; active = hit-call score of the fitted dose curve at least 0.9, where 1 is the maximum; inactive = score below 0.9); details: HepG2 VDRE cis-reporter transcription, actives raise or lower the signal
Summary of the method: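 Readout is VDRE-driven reporter mRNA reflecting endogenous factor activity in human HepG2 cells, sampled 24 h post-dose. Quantification used labelled RT-PCR products separated by capillary electrophoresis; bidirectional analysis relative to DMSO.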

[4] = target: Nuclear receptor subfamily 1 group I member 3 (Homo sapiens) (UniProt Q14994); experiment: ATG_CAR_TRANS: Attagene TRANS-FACTORIAL HepG2 Assay for human Constitutive Androstane Receptor (CAR) (AID 2282969); details: HepG2 Attagene TRANS-FACTORIAL CAR reporter;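 also: activators raise reporter mRNA above DMSO so AC50 marks induction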
Summary of the method: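 Signal is reporter mRNA induction relative to DMSO, measured 24 h after dosing by RT-PCR with fluorescent primer extension and capillary electrophoresis. Human HepG2 liver cells carried transiently transfected chimeric NR-Gal4/GAL4-UAS reporter constructs.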

[5] = target: X-box-binding protein 1 (Homo sapiens) (UniProt P17861); experiment: ATG_Xbp1_CIS: Attagene CIS-FACTORIAL HepG2 Assay for human X-box Binding Protein 1 (XBP1) (AID 2282972; active = hit-call score of the fitted dose curve at least 0.9, where 1 is the maximum; inactive = score below 0.9); details: HepG2 XBP1 cis-element reporter, Attagene multiplex; actives raise or lower the signal
Summary of the method: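 Reporter transcripts were quantified by RT-PCR with fluorescent primer extension and capillary electrophoresis after 24 h chemical exposure. Cells: transiently transfected HepG2 carrying cis-regulated reporter constructs; data fitted bidirectionally relative to DMSO.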

[6] = ATG_M_19_TRANS: Attagene TRANS-FACTORIAL HepG2 Assay for M19 Transcription Factor (Internal Marker) (AID 2282974); details: HepG2 Attagene TRANS-FACTORIAL M19 internal marker reporter
Summary of the method: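 HepG2 transiently transfected with GAL4-UAS multiplex reporter constructs, exposed 24 h; reporter RNA quantified by RT-PCR, 6-FAM labeling, HpaI digestion and capillary electrophoresis; internal background marker fitted upward versus DMSO.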

[7] = target: Glucocorticoid receptor (Homo sapiens) (UniProt P04150); experiment: ATG_GR_TRANS: Attagene TRANS-FACTORIAL HepG2 Assay for human Glucocorticoid Receptor (GR) (AID 2282978); details: HepG2 Attagene TRANS GR reporter, mRNA transcription;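 also: activators score as hits since higher reporter transcript over DMSO is fitted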
Summary of the method: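 HepG2 cells transiently transfected with GAL4-UAS reporter units and exogenous GR-Gal4 chimera, dosed 24 h. Reporter mRNA by RT-PCR, FAM labeling, HpaI digest and capillary electrophoresis; gain-of-signal fit versus DMSO.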

[8] = target: Oxysterols receptor LXR-alpha (Homo sapiens) (UniProt Q13133); experiment: ATG_LXRa_TRANS: Attagene TRANS-FACTORIAL HepG2 Assay for human Liver X Receptor alpha (LXRa) (AID 2282980); details: HepG2 Attagene TRANS reporter, LXRa transactivation
Summary of the method: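 Read-out: reporter transcript levels by RT-PCR plus capillary electrophoresis, fluorescence intensity. Transiently transfected HepG2, exogenous NR-GAL4 chimera, GAL4-UAS reporters; 24 h compound exposure. Activity = increase over DMSO negative control.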

[9] = target: Hepatocyte nuclear factor 4-alpha (Homo sapiens) (UniProt P41235); experiment: ATG_HNF4a_TRANS: Attagene TRANS-FACTORIAL HepG2 Assay for human Hepatocyte Nuclear Factor 4 alpha (HNF4a) (AID 2282982); details: HepG2 HNF4a transactivation reporter, mRNA readout
Summary of the method: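 Activity of an exogenous HNF4a–Gal4 fusion scored as induced GAL4-UAS reporter transcripts after 24 h chemical exposure of transfected human HepG2 cells. Read-out via RT-PCR with 6-FAM labelling and capillary electrophoresis; rise over DMSO baseline.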

[10] = ATG_M_32_TRANS: Attagene TRANS-FACTORIAL HepG2 Assay for M32 Transcription Factor (Internal Marker) (AID 2282984); details: HepG2 Attagene TRANS M32 internal marker reporter;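 also: transcript level of a background control reporter unit measured by RT-PCR and capillary electrophoresis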
Summary of the method: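 Internal background reporter in transfected HepG2: after 24 h chemical exposure, RNA reverse-transcribed, reporter cDNA amplified, fluorescently labelled and HpaI-cut, then sized by capillary electrophoresis. Gain of signal fitted against DMSO control.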

[11] = target: Nuclear receptor subfamily 4 group A member 2 (Homo sapiens) (UniProt P43354); experiment: ATG_NURR1_TRANS: Attagene TRANS-FACTORIAL HepG2 Assay for human Nuclear Receptor Related Protein 1 (NURR1) (AID 2282985); details: HepG2 Attagene TRANS reporter, mRNA readout
Summary of the method: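 Reporter transcript induction, measured by RT-PCR with fluorescent labelling, HpaI digestion and capillary electrophoresis, after 24 hr dosing of human HepG2 cells transiently expressing an exogenous NR-Gal4 fusion with GAL4-UAS-driven reporters; DMSO as baseline.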

[12] = target: Nuclear respiratory factor 1 (Homo sapiens) (UniProt Q16656); experiment: ATG_NRF1_CIS: Attagene CIS-FACTORIAL HepG2 Assay for human Nuclear Respiratory Factor 1 (NRF1) Orphan Gene (AID 2282987; active = hit-call score of the fitted dose curve at least 0.9, where 1 is the maximum; inactive = score below 0.9); details: HepG2 NRF1 cis-element reporter, Attagene multiplex; actives raise or lower the signal
Summary of the method: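 HepG2 cells transiently transfected with multiple cis-regulated reporter units, exposed 24 h. Reporter mRNAs measured by RT-PCR, fluorescent labelling, HpaI digestion and capillary electrophoresis; bidirectional fitting against DMSO.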

[13] = ATG_NFI_CIS: Attagene CIS-FACTORIAL HepG2 Assay for human Nuclear Factor I (NFI) (AID 2282989; active = hit-call score of the fitted dose curve at least 0.9, where 1 is the maximum; inactive = score below 0.9); details: HepG2 cis-regulatory reporter, NFI response element transcription; actives raise or lower the signal
Summary of the method: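 Reporter transcripts were measured by RT-PCR with fluorescent primer extension and capillary electrophoresis 24 h post-treatment. HepG2 cells carried transiently transfected cis-regulated reporter constructs reporting endogenous factor activity; gain or loss fitted against DMSO baseline.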

[14] = ATG_GAL4_TRANS: Attagene TRANS-FACTORIAL HepG2 Assay for GAL4 (Internal Marker) (AID 2282976); details: HepG2 Attagene TRANS GAL4 internal marker reporter
Summary of the method: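 RT-PCR/capillary electrophoresis readout of reporter mRNA. HepG2, transient MRTU transfection (GAL4-UAS reporters), 24 h compound exposure. Background-control endpoint, positive direction vs DMSO baseline.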

[15] = target: Estrogen-related receptor gamma (Homo sapiens) (UniProt P62508); experiment: ATG_ERRg_TRANS: Attagene TRANS-FACTORIAL HepG2 Assay for human Estrogen-Related Receptor gamma (ERRg) (AID 2282977); details: HepG2 Attagene TRANS reporter, ERRg transactivation;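 also: hits increase reporter signal over DMSO so potencies reflect activators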
Summary of the method: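 Exogenous NR-Gal4 chimera activity measured as reporter transcript induction after 24 h in transiently transfected HepG2 cells. RNA reverse-transcribed, PCR-amplified, 6-FAM-labelled and resolved by capillary electrophoresis; increase over DMSO baseline.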

[16] = target: Bile acid receptor (Homo sapiens) (UniProt Q96RI1); experiment: ATG_FXR_TRANS: Attagene TRANS-FACTORIAL HepG2 Assay for Farnesoid X Receptor (FXR) (AID 2282979); details: HepG2 Attagene TRANS FXR-GAL4 reporter transcription;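 also: hits raise reporter mRNA above DMSO so AC50 marks FXR activation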
Summary of the method: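 Read-out: fluorescent reporter transcripts quantified by capillary electrophoresis after RT-PCR of total RNA. Source cells were HepG2 transiently carrying chimeric NR-GAL4 plus GAL4-UAS reporter units, dosed 24 h. Activity fitted upward relative to DMSO baseline.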

[17] = target: Oxysterols receptor LXR-beta (Homo sapiens) (UniProt P55055); experiment: ATG_LXRb_TRANS: Attagene TRANS-FACTORIAL HepG2 Assay for human Liver X Receptor beta (LXRb) (AID 2282981); details: HepG2 Attagene TRANS GAL4-LXRb reporter, mRNA
Summary of the method: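 After 24 h chemical treatment of transfected HepG2 cells carrying exogenous NR-Gal4 chimeras, reporter mRNA was quantified by fluorescent RT-PCR and capillary electrophoresis; activity taken as increase over DMSO controls.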

[18] = ATG_M_06_TRANS: Attagene TRANS-FACTORIAL HepG2 Assay for M06 Transcription Factor (Internal Marker) (AID 2282983); details: HepG2 Attagene TRANS M06 internal marker reporter
Summary of the method: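 Read-out: fluorescent reporter cDNA fragments resolved by capillary electrophoresis after RT-PCR and HpaI cut. Source cells were HepG2 carrying transfected multi-reporter GAL4 constructs, dosed 24 h. Increase over DMSO control analysed.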

[19] = target: Transcriptional activator Myb (Homo sapiens) (UniProt P10242); experiment: ATG_Myb_CIS: Attagene CIS-FACTORIAL HepG2 Assay for human Myeloblastosis (Myb) Proto-Oncogene Transcription Factor (AID 2282986; active = hit-call score of the fitted dose curve at least 0.9, where 1 is the maximum; inactive = score below 0.9); details: HepG2 Attagene CIS-FACTORIAL Myb reporter transcription; actives raise or lower the signal
Summary of the method: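 Transiently transfected HepG2 cells carrying a multiplexed cis-promoter reporter set report endogenous Myb activity after 24 h compound exposure. Reporter mRNA is read by RT-PCR with capillary electrophoresis of fluorescent products, fitted bidirectionally against DMSO.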

[20] = target: Steroid hormone receptor ERR1 (Homo sapiens) (UniProt P11474); experiment: ATG_ERRa_TRANS: Attagene TRANS-FACTORIAL HepG2 Assay for human Estrogen-Related Receptor alpha (ERRa) (AID 2282971); details: HepG2 Attagene TRANS reporter, ERRa transactivation
Summary of the method: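 Transfected HepG2, 24 h dosing, ERRa-Gal4 chimera driving GAL4-UAS reporter. Readout: reporter mRNA via RT-PCR plus capillary electrophoresis (fluorescence). Positive direction vs DMSO control.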

Measured: outcome

Sequence of Nuclear receptor subfamily 1 group I member 3 (Homo sapiens) (Q14994 whole entry, looked up, the tested form may be a part): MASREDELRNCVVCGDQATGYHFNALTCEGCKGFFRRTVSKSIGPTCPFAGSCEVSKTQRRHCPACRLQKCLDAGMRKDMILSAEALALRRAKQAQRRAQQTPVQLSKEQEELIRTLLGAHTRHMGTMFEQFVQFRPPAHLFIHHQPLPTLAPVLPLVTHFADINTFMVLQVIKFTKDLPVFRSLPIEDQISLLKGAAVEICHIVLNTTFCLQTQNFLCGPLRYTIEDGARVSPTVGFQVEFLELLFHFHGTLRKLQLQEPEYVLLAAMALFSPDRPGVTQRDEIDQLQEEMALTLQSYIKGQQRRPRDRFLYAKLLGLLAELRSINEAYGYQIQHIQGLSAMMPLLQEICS
Sequence of Nuclear respiratory factor 1 (Homo sapiens) (Q16656 whole entry, looked up): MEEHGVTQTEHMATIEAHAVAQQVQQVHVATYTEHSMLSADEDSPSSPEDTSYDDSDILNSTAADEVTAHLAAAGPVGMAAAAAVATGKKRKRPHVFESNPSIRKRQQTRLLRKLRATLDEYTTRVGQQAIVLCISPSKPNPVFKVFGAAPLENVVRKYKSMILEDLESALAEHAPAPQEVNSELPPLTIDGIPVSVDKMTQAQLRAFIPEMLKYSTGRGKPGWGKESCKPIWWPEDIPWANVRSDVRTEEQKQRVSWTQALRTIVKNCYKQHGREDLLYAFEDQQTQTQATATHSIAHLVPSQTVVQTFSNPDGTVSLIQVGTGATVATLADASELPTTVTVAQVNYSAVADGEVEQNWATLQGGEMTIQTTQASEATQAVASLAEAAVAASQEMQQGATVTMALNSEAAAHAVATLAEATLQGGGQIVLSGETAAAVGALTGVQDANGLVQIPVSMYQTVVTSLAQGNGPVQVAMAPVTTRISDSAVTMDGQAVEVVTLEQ
Sequence of Glucocorticoid receptor (Homo sapiens) (P04150 whole entry, looked up, the tested form may be a part): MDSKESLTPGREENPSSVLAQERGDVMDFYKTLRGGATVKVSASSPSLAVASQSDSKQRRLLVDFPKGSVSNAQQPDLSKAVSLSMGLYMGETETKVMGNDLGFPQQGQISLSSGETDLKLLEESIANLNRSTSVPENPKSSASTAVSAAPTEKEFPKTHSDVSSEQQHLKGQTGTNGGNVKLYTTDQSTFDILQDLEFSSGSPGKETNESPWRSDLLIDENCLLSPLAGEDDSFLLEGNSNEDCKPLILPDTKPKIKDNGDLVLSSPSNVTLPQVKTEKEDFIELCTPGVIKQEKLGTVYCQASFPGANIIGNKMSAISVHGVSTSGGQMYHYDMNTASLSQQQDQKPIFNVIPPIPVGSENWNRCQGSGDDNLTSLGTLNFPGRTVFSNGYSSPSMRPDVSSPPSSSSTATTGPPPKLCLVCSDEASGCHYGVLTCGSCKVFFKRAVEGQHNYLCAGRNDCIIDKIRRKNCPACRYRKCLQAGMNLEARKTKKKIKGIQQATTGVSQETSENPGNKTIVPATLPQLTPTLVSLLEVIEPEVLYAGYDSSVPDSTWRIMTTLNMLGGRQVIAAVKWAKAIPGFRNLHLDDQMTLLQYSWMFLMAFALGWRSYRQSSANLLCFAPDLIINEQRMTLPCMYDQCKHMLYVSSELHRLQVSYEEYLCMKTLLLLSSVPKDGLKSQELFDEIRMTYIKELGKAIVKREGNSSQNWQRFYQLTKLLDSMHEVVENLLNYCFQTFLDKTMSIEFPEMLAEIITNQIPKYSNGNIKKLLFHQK
Sequence of Transcriptional activator Myb (Homo sapiens) (P10242 whole entry, looked up): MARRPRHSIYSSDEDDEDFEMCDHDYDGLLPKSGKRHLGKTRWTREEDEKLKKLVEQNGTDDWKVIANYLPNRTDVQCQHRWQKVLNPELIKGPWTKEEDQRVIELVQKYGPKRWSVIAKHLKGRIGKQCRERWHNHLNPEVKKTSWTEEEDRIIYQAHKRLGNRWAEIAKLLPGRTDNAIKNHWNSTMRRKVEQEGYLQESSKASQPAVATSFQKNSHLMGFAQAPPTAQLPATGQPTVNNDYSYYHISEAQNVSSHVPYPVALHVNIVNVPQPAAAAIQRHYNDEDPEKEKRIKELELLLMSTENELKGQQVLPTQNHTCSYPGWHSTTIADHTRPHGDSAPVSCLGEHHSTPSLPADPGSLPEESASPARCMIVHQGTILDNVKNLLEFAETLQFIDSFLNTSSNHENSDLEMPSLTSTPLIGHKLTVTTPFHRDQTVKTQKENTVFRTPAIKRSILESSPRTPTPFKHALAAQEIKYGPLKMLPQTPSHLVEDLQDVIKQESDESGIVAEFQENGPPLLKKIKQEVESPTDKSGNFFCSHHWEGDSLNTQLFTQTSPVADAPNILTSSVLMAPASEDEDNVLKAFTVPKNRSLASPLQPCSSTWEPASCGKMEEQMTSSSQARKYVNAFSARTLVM
Sequence of Hepatocyte nuclear factor 4-alpha (Homo sapiens) (P41235 whole entry, looked up, the tested form may be a part): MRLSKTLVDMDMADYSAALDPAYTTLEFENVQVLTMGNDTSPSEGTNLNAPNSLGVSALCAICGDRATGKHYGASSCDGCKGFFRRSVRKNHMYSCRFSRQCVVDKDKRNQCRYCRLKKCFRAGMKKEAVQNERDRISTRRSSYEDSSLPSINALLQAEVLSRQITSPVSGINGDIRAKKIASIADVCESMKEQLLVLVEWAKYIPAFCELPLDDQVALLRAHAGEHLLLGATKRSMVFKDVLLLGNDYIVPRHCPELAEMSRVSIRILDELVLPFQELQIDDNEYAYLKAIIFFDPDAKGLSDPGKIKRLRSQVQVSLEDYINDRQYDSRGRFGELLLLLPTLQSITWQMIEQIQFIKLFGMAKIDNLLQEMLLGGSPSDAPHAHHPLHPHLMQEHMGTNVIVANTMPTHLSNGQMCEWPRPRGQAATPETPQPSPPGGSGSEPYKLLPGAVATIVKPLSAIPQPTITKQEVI
Sequence of X-box-binding protein 1 (Homo sapiens) (P17861 whole entry, looked up): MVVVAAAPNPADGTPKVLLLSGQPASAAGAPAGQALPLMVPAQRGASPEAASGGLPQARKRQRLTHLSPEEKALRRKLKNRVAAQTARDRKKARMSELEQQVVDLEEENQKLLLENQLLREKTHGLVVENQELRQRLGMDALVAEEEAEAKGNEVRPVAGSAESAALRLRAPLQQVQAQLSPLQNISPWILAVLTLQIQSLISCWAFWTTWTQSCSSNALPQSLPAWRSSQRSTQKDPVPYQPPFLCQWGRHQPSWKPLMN
Sequence of Nuclear receptor subfamily 4 group A member 2 (Homo sapiens) (P43354 whole entry, looked up, the tested form may be a part): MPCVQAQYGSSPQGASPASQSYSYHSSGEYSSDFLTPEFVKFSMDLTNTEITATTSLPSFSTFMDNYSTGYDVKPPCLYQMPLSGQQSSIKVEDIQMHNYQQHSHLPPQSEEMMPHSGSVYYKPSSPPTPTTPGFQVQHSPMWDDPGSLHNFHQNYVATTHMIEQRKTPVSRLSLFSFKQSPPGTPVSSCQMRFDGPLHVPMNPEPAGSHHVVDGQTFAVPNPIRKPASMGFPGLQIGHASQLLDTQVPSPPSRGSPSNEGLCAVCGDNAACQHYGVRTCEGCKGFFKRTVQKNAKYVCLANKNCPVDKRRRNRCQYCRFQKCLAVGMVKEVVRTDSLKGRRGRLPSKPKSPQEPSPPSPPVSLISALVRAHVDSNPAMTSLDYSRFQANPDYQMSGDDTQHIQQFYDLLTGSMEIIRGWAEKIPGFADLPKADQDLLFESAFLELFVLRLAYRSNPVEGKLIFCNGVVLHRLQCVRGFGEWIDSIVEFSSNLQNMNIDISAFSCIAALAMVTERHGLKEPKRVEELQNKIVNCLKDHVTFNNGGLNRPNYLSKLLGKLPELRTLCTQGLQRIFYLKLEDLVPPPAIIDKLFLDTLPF
Sequence of Bile acid receptor (Homo sapiens) (Q96RI1 whole entry, looked up, the tested form may be a part): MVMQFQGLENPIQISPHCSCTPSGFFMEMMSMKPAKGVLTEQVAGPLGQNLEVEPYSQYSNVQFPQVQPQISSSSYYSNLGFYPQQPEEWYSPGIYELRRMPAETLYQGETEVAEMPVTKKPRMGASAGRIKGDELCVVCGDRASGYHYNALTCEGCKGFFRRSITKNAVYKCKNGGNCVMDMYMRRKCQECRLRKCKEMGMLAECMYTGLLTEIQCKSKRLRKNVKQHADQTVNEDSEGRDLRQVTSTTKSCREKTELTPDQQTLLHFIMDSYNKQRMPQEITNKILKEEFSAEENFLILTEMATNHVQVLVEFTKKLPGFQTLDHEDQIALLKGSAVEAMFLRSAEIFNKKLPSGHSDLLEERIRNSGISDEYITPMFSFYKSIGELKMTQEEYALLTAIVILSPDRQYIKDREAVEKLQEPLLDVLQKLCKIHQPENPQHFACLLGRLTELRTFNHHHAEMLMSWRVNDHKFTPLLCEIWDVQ
Sequence of Oxysterols receptor LXR-beta (Homo sapiens) (P55055 whole entry, looked up, the tested form may be a part): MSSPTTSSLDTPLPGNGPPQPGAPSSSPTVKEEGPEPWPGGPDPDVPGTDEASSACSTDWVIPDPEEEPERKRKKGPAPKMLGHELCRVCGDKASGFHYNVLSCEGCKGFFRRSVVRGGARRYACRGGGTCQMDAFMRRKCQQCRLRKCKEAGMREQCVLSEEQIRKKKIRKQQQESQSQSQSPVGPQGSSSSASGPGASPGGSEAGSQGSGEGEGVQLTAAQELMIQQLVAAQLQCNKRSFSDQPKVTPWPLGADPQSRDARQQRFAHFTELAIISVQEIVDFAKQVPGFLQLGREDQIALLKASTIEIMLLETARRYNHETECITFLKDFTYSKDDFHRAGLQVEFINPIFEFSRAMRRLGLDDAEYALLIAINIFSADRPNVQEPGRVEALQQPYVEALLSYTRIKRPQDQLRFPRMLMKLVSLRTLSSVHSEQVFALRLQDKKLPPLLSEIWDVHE
Sequence of Oxysterols receptor LXR-alpha (Homo sapiens) (Q13133 whole entry, looked up, the tested form may be a part): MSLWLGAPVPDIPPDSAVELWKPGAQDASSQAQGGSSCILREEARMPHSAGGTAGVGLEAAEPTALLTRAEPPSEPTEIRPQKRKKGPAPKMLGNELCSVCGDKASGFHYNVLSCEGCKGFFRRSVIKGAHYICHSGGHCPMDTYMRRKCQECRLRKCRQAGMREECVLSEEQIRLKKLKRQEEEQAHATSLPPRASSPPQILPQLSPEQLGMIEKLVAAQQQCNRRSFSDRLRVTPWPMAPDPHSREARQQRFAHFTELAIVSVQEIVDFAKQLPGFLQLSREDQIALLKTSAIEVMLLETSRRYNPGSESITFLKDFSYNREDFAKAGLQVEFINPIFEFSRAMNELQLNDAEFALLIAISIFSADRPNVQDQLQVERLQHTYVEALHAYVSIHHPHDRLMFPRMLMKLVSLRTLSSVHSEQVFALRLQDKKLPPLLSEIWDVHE

CCCCCCC(CO)CCCC (stereo unspecified)
not listed: [14] | [15] | [16] | [17] | [18] | [19] | [20]
inactive: all other assays above

c1ccc(CCc2ccccc2)cc1
not listed: [7] | [10] | [13] | [20]
inactive: all other assays above

CCCOCCO
not listed: [8] | [15] | [17] | [20]
inactive: all other assays above

C1=CC2C3C=CC(C3)C2C1 (stereo unspecified)
not listed: [8] | [9] | [10] | [15]
inactive: all other assays above
